Screening results as filed in PubChem BioAssay.
This is a sample that favours compounds with a hit; in the whole collection about 12% have one here.
AMA1-RON2 inh: inhibitors of Plasmodium falciparum AMA1-RON2 interaction | AID 720542 | Potency, µM (top dose mostly 58.2 µM), for the others: at the top dose activity change, negative = inhibition, most hits filed as inhibitors | hit rate 0.2% among 360,000 | AlphaScreen AMA1-biotinylated RON2 peptide binding;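 also: 0% = vehicle wells and -100% = peptide control; nearly all actives have a fitted effect of over 45% in size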
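AMA1 (3D7) with his tag at 25 nM final met compounds first, then biotinylated RON2 peptide at 25 nM; detection used donor plus acceptor beads, 10 µg/mL apiece, read by AlphaScreen after 30 min at room temperature.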
HCV inh: blocks hepatitis C virus | hit rate 3.4% among 340,000 | AID 651820 | Huh7.5.1 HCVcc-Cre infection, luciferase reporter, 44 h | Potency, µM (doses to about 41.8 µM), without a hit: top-dose activity change, negative = inhibition, most hits filed as inhibitors; also: % is scaled to controls: 0 for no effect and ±100 for the full control effect
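Cells (1,000/well) were plated 4 h before compound, then infected with HCVcc-Cre virus (~0.5 moi). After 44 h further culture, infection was read as luciferase luminescence following a 15 min substrate incubation at room temperature.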
SARS PLP yeast: blocks SARS-CoV papain-like protease in a yeast assay | S. cerevisiae expressing SARS-CoV PLpro, growth rescue | Potency, µM (series often up to 32.9 µM), for the others: at the highest dose activity, positive = growth rescue, usual class: activators | hit rate 0.19% among 330,000 | AID 485353; calls by dose curve; also: 0% is about no effect; nearly all actives have a fitted effect of over 55% in size
Pf growth 48h: P. falciparum growth inhibition at 48 hours (one generation); AID 504832; hit rate 5.9% among 310,000; Potency, µM (series often up to 28.7 µM), for inactives: at the highest dose activity change, negative = inhibition, hits mostly inhibitors; P. falciparum luciferase growth in erythrocytes, 48 h; also: % is scaled to controls: 0 for no effect and ±100 for the full control effect
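Here the parasites carry a stable luciferase gene and grow inside erythrocytes in Albumax-based RPMI medium with compound for one erythrocytic cycle. Activity is scored as loss of luminescent signal.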
Pf growth 96h: P. falciparum growth inhibition at 96 hours; P. falciparum luciferase reporter growth, 96 h; Potency, µM (highest dose often 28.7 µM), for inactives: at the top dose activity change, negative = inhibition, hits mostly inhibitors; hit rate 6.9% among 320,000; also: % is scaled to controls: 0 for no effect and ±100 for the full control effect
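Plates of compound plus infected erythrocytes (2% hematocrit, 0.05% parasitemia final) incubate 96 hours, 37 C, 5% CO2. Detection reagent added; reduced luminescence from the parasites' luciferase reporter flags inhibition.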
NS1 inh: influenza NS1 inhibition. Potency, µM (doses to about 46.1 µM), for the others: at the highest dose activity, positive = more growth. hit rate 0.4% among 270,000. AID 2326; calls by dose curve; also: actives are rising curves; nearly all actives have a fitted effect of over 50% in size
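Read-out: OD600 growth recovery of NS1-expressing budding yeast. Cells grown overnight at 30C in -URA glucose medium, washed, resuspended and diluted 1:100 in 2% galactose assay medium, pH 6.0. Same strain lacking NS1 served as positive control.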
The depositor's hits bear a star; ? = inconclusive; . = no result shown; [ ] = dose if it differs, or a comment. Unless noted, calls follow the shape of the dose curve; as a rule, active = well fitted curve in the direction sought with a large enough effect; inconclusive = small, poorly fitted or top-dose-only effect, or another doubt; inactive = no such curve, though single readings can be large; an effect the other way counts as inactive or inconclusive. Potency is read from the fitted curve at half-maximal effect.

SMILES	AMA1-RON2 inh	HCV inh	SARS PLP yeast	Pf growth 48h	Pf growth 96h	NS1 inh
Cc1cc(N2CCN(C)CC2)nc2ccc(NC(=S)N3CCN(c4ccccn4)CC3)cc12	-13.2%	-21.4%	-0.3%	-32.3%	9.28µM*	-2.9%
O=C(NCc1ccccc1)c1ccc(S(=O)(=O)N2CCCc3ccccc32)cc1	-1.5%	12.6µM*	2.7%	-28.7%	?	13.1%
COCCN(C(C)=O)c1nnc(-c2ccccn2)s1	28.0%	22.5%	-2.7%	55.2%	.	-47.1%
Cc1ccc(C(c2nnnn2CCc2ccccc2)N2CCC(C)CC2)cc1 (stereo unspecified)	-15.2%	?	-46.8%	7.38µM*	0.8%	-32.4%
C/C(O)=C(/N=O)C(=O)Nc1ccccc1	-2.0%	17.9%	-5.4%	0.6%	11.7µM*	0.2%
Cc1ccccc1NS(=O)(=O)c1cccc2nsnc12	1.1%	24.5%	-1.4%	-5.3%	?	6.9%
CC(C)(C)c1cc(C(=O)Nc2cccnc2)cc(C(=O)Nc2cccnc2)c1	19.4%	?	-0.6%	.	0.828µM*	3.9%
Cc1ccc(CNC(=O)CSc2ccc(-c3ccccn3)nn2)cc1	?	-5.4%	?	7.8%	2.1%	.
Cc1nnc(SCc2nnc(-c3ccccc3Br)o2)n1-c1ccccc1	4.2%	15.4%	1.0%	10.4µM*	?	-2.6%
COC(=O)c1ccccc1NC(=O)Cn1nnc(-c2ccc(OC)cc2)n1	-0.6%	?	2.5%	-17.7%	0.586µM*	2.8%
CCOc1cc(/C=N/NS(=O)(=O)c2ccc(OC)cc2)ccc1OCCN1CCOCC1	-17.8%	6.3%	8.7%	0.1%	5.22µM*	3.0%
CCOc1ccc(S(=O)(=O)NCCC(=O)N(C)CC(=O)Nc2ccc(N3CCOCC3)cc2)cc1	-16.9%	6.3%	3.4%	-3.7%	3.3%	.
CC1CCc2c(C(=O)NCC3CCCO3)csc2C1 (stereo unspecified)	3.7%	0.3%	-6.5%	40.3%	-0.9%	-50.1%
COc1ccc(C)cc1NC(=O)c1ccoc1C	-1.1%	14.1µM*	1.1%	2.3%	.	-49.5%
O=C(NCCCN1CCOCC1)c1cccc(NC(=O)c2ccccc2)c1	-4.6%	12.2%	.	.	.	.
CCN(CC)CC#CCC(OC)(c1ccccc1)c1ccccc1	0.1%	6.2%	0.1%	?	-2.3%	0.8%
COc1cc(NC(=S)N2CCN(S(=O)(=O)c3ccc(F)cc3)CC2)cc(OC)c1	-10.5%	-9.2%	5.1%	2.33µM*	-26.6%	4.4%
Clc1cccc(N2CCN(CCCN3CCN(c4ccccc4)CC3)CC2)c1	-29.9%	11.2µM*	.	.	.	.
COc1cc2c(C(=O)NCCCN3CCN(c4cccc(Cl)c4)CC3)cn(C)c(=O)c2cc1OC	6.8%	-5.0%	-5.5%	?	?	-0.7%
Cc1ccccc1Cn1nc(C)c(NC(=O)c2cc(-c3ccco3)on2)c1C	7.2%	-7.1%	-0.3%	?	11.3%	.
O=C(Nc1ccccc1Oc1cccnc1)C1CCCN(C/C=C/c2ccc(F)cc2)C1 (stereo unspecified)	-0.7%	-20.8%	?	?	-3.1%	-2.6%
CCCCn1c(N)c(N(CCOC)C(=O)c2ccc(S(=O)(=O)N3CCC(C)CC3)cc2)c(=O)[nH]c1=O	-9.0%	0.2%	0.6%	?	1.5%	.
COc1ccc(C(C(=O)NCc2ccc(F)cc2)N(C(=O)c2csnn2)C2CC2)cc1 (stereo unspecified)	-8.7%	15.2%	-1.3%	-18.2%	-9.6%	-10.2%
C=CCc1cc2c(oc(=O)c3ccccc32)c(C)c1O	1.7%	-27.6%	-2.1%	-12.9%	14.7µM*	-3.3%
CN(C)CCCNc1nc(-c2ccc(Cl)cc2)nc2ccccc12	3.4%	?	4.1%	10.4µM*	63.4%	28.6%
SMILES	AMA1-RON2 inh	HCV inh	SARS PLP yeast	Pf growth 48h	Pf growth 96h	NS1 inh
O=C(Nc1ccc(F)c(Cl)c1)C1CC(=O)n2c(nc3ccccc32)N1 (stereo unspecified)	10.3%	22.9%	0.3%	4.65µM*	20.2%	-0.4%
CCc1ccc(/C=C2/Sc3ccccc3N(CC(=O)NCCCN3CCOCC3)C2=O)cc1	-5.4%	?	-3.8%	?	?	22.9%
COc1cc(NC2CCCCC2O)c2nc(-c3ccc(Cl)cc3)ccc2c1 (stereo unspecified)	59.6%	?	-2.2%	1.85µM*	1.85µM*	19.9%
CC(C)(C)c1cc(C(=O)NCCN2CCCC2)cc(C(C)(C)C)c1	-11.3%	-20.2%	-1.1%	?	-18.6%	8.0%
COC(=O)c1cccc(C23CC4(C2)[C@H](CN(Cc2ccc(C(F)(F)F)cc2)[C@@H]4c2ccccc2)C3c2ccccc2)c1 (stereo partly specified)	-9.4%	-3.5%	-5.1%	?	?	?
COc1ccc(CN2CCNC(=O)C2CC(=O)NCCC2=CCCCC2)cc1OC (stereo unspecified)	-4.8%	9.4%	-1.0%	-5.7%	10.4µM*	3.0%
NS(=O)(=O)c1ccc2c(c1)C1C=CCC1C(C1CC=CCC1)N2 (stereo unspecified)	-25.0%	?	1.3%	-16.4%	?	9.9%
Cn1c(=O)c2[nH]c(CCC(=O)O)nc2n(C)c1=O	.	.	.	.	.	8.3%
CC(=O)N/C(=N/c1nc(C)cc(C)n1)Nc1ccc(NC(C)=O)cc1	5.5%	-1.2%	6.6%	?	9.28µM*	-7.2%
OCC[C@@H]1C[C@H](O)[C@@H](O)[C@@]2(CCCCO2)O1	-8.4%	25.4%	.	.	.	.
Cc1cc2ncn(/N=C/c3ccc([N+](=O)[O-])o3)c2cc1C	0.0%	11.2µM*	-12.6%	?	4.65µM*	-106.1%
C/C(=N\NC(=O)c1ccco1)c1cc2ccccc2o1	7.2%	-4.7%	-11.0%	80.4%	-25.5%	-17.9%
O=Cc1cn(CCOc2ccccc2F)c2ccccc12	19.4%	5.2%	-10.7%	23.6%	?	14.6%
CCCc1[nH]n(-c2ccc(F)cc2)c(=O)c1C=Nc1ccc(C)cc1	16.1%	?	28.6%	14.5%	2.3%	5.1%
Cc1ccc(NC(=O)CCl)cc1S(=O)(=O)N1CCCCCC1	11.2%	?	9.2%	-5.7%	9.28µM*	.
CN(c1ccccc1C(=O)O)S(=O)(=O)c1ccc2c3c(cccc13)C(=O)N2	8.1%	-0.9%	0.9%	8.1%	11.7µM*	-21.9%
CS(=O)(=O)N(CC(=O)N1CCCCC1)c1cccc(F)c1	-2.6%	1.0%	0.5%	21.5%	-14.6%	1.1%
CCOC(=O)c1sc2nc(N3CCOCC3)c3c(c2c1N)CCCC3	4.8%	?	0.9%	28.3%	1.04µM*	-7.7%
